Of roughly 8,800 targets only a part is listed; those with a hit were picked by preference. About 0.5% of all pairs of compound and target were hits.
What was measured:
Assay in all cases: log2 fold change, soluble protein after heating vs DMSO (PISA); higher = thermal stabilisation; K562 lysate, 10 uM; active = over 0.2 and 3.5 SD of the protein, either way, in both replicates (recomputed)
[1] = compound: C1=CC=C(C=C1)[C@H](COC2=CC3=C(C=C2)NC(=O)N3)NC(=O)C4=CC=CN(C4=O)CC5=CC(=C(C=C5)F)F
How it was run: (§1)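 K562 pellets were dounce-homogenised in PBS pH 7.4 containing 1 mM MgCl2, and the crude extract, at 1 mg/mL protein, was exposed to 10 μM compound for 30 min. Aliquots were heated for 3 min across 48°C-58°C, pooled, brought to 0.5% NP-40 at 4°C and spun at 21,000xg for 90 min, with the supernatant taken as soluble protein. TMTpro 16plex LC-MS/MS with equalised channel sums quantified that protein. Values are log-two fold changes in thermal stability relative to solvent controls, taken from duplicates.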

[2] = compound: CC1=C(SC2=C1C(=N[C@H](C3=NN=C(N32)C)CC(=O)N)C4=CC=C(C=C4)Cl)C
How it was run: as §1

[3] = compound: CC1=C2C(=CC=C1)N=C(N(C2=O)C3=CC=CC=C3C)CN4C=NC5=C(N=CN=C54)N
How it was run: as §1

[4] = compound: Cc1sc2c(c1C)C(c1ccc(Cl)cc1)=N[C@@H](CC(=O)OC(C)(C)C)c1nnc(C)n1-2
How it was run: as §1

[5] = compound: c1ccc([C@@H]2C[C@H]2NC2CCNCC2)cc1
How it was run: as §1

Measured: log2 fold change

PDAP1 (UniProt Q13442)
UniProt Q13442, sequence (Q13442 whole entry, looked up): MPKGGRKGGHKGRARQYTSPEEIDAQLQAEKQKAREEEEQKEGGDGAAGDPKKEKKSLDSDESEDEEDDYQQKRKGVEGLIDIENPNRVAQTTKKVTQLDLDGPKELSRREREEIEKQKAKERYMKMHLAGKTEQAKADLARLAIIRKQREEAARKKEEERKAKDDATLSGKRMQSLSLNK
inactive: [1] 0.004 | [2] 0.042 | [3] 0.008 | [4] 0.084 | [5] -0.112

PPT2 isoform 3 (UniProt Q9UMR5)
UniProt Q9UMR5, sequence (Q9UMR5 whole entry, looked up): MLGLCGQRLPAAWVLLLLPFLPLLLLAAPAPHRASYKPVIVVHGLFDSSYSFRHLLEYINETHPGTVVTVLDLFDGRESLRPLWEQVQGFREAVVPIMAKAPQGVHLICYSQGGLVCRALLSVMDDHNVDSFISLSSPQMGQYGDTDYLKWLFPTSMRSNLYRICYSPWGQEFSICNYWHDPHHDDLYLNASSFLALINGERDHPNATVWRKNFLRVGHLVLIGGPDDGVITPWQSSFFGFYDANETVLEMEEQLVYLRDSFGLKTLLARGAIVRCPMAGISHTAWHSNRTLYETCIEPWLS
inactive: [1] 0.01 | [2] -0.03 | [3] -0.046 | [4] -0.048 | [5] -0.08

PIR (UniProt O00625)
UniProt O00625, sequence (O00625 whole entry, looked up): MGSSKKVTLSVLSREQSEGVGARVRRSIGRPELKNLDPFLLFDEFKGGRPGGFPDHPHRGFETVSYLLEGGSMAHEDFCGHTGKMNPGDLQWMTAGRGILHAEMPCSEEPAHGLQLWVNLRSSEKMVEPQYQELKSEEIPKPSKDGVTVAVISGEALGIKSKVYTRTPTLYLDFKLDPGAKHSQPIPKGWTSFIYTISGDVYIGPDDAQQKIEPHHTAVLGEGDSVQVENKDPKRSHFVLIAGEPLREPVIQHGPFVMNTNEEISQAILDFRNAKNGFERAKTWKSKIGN
inactive: [1] -0.013 | [2] 0.017 | [3] 0.026 | [4] 0.009 | [5] 0.06

PIP4P2 (UniProt Q8N4L2)
UniProt Q8N4L2, sequence (Q8N4L2 whole entry, looked up): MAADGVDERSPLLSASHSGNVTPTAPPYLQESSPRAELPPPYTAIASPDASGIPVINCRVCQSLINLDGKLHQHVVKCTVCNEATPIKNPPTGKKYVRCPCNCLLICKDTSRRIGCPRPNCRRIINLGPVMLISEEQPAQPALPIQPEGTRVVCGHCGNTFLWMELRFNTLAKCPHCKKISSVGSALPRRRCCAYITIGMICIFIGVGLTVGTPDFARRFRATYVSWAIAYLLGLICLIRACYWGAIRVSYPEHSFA
inactive: [1] 0.03 | [2] -0.068 | [3] -0.012 | [4] 0.012 | [5] -0.106

PRKAR2A (UniProt P13861)
UniProt P13861, sequence (P13861 whole entry, looked up): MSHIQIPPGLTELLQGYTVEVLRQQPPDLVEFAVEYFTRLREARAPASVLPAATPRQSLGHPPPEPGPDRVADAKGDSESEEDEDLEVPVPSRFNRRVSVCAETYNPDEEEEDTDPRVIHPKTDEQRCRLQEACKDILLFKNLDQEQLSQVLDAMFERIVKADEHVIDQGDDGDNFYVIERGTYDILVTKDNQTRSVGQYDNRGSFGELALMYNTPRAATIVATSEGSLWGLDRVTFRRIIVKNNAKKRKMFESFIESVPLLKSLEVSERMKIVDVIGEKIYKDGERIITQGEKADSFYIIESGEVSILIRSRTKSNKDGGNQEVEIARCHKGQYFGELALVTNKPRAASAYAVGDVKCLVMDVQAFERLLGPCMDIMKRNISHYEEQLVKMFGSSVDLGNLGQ
inactive: [1] 0.009 | [2] 0.012 | [3] 0.038 | [4] -0.011 | [5] 0.027

PIP4K2C (UniProt Q8TBX8)
UniProt Q8TBX8, sequence (Q8TBX8 whole entry, looked up): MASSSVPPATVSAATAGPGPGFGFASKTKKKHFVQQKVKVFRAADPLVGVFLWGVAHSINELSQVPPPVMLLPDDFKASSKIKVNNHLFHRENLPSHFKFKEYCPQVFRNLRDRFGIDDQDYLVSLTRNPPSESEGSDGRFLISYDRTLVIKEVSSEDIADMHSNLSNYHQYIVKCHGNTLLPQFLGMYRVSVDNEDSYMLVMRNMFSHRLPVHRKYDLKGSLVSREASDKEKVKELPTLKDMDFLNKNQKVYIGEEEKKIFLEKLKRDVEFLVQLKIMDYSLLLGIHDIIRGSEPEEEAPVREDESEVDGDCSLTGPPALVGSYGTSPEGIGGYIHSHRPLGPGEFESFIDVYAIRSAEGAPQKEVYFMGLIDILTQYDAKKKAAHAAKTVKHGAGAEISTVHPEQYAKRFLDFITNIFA
inactive: [1] -0.12 | [2] -0.062 | [3] -0.113 | [4] -0.023 | [5] -0.011

PKP3 isoform 2 (UniProt Q9Y446)
UniProt Q9Y446, sequence (Q9Y446 whole entry, looked up): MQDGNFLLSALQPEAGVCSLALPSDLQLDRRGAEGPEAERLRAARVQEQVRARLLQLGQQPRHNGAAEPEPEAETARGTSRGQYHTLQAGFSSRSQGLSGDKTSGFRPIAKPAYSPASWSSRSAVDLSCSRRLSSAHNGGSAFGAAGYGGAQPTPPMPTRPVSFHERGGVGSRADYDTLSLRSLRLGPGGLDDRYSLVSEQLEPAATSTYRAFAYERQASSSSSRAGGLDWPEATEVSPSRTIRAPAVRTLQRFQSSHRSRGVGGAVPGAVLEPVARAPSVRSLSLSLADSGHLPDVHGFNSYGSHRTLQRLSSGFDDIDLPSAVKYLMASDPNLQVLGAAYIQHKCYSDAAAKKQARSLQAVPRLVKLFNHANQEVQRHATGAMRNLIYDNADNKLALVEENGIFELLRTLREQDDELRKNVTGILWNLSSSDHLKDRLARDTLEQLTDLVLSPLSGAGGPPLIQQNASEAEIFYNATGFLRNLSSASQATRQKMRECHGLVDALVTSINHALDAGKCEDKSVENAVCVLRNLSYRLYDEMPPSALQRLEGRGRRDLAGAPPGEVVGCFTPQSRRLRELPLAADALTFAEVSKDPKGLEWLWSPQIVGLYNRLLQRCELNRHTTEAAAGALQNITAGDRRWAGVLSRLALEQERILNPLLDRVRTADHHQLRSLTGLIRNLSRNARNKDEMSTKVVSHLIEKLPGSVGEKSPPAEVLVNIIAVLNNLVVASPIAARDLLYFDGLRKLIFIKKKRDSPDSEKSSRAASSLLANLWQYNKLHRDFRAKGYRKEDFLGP
inactive: [1] -0.049 | [2] 0.014 | [3] 0.002 | [4] 0.062 | [5] -0.004

PRKCD (UniProt Q05655)
UniProt Q05655, sequence (Q05655 whole entry, looked up): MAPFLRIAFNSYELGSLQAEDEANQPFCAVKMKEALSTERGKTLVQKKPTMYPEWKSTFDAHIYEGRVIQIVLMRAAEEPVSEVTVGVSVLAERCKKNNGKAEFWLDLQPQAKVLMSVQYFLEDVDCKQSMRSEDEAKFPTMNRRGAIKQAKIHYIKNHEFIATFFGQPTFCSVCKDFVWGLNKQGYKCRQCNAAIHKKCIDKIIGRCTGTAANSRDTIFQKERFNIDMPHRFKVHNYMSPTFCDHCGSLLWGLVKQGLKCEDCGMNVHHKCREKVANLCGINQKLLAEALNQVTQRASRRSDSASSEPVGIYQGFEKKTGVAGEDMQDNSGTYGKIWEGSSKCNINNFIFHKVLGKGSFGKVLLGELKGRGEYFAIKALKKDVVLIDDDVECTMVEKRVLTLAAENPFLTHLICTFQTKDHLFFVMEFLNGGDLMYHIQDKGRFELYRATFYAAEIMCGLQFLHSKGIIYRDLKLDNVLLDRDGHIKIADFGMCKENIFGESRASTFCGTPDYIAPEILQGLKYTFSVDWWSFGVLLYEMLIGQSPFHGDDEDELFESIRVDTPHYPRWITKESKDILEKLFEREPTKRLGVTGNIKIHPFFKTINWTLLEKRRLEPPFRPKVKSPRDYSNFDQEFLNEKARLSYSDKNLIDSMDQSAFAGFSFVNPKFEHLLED
inactive: [1] 0.003 | [2] 0.022 | [3] 0.028 | [4] -0.003 | [5] 0.023

POLR2B (UniProt P30876)
inactive: [1] -0.021 | [2] 0.024 | [3] 0.019 | [4] 0.021 | [5] 0.013

POLR2G (UniProt P62487)
inactive: [1] 0.018 | [2] 0.021 | [3] -0.003 | [4] 0.007 | [5] -0.108

PFN1 (UniProt P07737)
UniProt P07737, sequence (P07737 whole entry, looked up): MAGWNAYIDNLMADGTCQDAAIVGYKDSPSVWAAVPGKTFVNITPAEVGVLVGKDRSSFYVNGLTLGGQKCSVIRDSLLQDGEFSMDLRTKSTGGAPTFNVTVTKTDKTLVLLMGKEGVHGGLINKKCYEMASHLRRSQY
inactive: [1] -0.004 | [2] 0.009 | [3] 0 | [4] -0.004 | [5] -0.007

PDXDC1 (UniProt Q6P996)
UniProt Q6P996, sequence (Q6P996 whole entry, looked up): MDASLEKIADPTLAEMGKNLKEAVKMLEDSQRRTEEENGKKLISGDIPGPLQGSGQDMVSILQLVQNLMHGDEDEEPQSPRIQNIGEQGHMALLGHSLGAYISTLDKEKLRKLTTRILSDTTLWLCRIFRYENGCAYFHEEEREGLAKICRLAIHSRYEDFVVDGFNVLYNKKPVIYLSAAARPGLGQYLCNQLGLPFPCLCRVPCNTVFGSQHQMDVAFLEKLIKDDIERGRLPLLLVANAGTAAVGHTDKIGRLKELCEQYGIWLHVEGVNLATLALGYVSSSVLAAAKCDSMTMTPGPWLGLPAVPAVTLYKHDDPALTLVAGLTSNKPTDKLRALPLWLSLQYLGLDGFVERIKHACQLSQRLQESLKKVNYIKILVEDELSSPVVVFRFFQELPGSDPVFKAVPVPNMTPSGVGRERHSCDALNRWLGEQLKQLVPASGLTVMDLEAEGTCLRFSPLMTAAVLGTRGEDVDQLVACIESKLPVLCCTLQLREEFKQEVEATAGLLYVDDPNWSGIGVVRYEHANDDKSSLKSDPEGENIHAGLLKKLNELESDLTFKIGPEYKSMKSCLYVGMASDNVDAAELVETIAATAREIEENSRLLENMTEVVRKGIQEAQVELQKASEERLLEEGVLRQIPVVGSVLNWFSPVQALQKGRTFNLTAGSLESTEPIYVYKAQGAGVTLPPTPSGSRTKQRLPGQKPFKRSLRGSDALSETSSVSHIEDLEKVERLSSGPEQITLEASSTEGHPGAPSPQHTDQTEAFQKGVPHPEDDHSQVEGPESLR
inactive: [1] 0.025 | [2] 0.022 | [3] 0.01 | [4] 0.02 | [5] 0.014

PIM1 isoform 2 (UniProt P11309)
UniProt P11309, sequence (P11309 whole entry, looked up): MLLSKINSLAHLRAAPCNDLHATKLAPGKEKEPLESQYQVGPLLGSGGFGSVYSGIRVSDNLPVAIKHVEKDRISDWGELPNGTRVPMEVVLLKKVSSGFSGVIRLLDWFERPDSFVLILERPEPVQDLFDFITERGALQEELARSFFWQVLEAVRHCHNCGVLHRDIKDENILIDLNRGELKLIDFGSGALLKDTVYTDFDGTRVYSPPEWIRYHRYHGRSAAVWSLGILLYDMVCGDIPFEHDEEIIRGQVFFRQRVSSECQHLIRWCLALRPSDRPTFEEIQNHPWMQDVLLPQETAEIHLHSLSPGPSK
inactive: [1] -0.115 | [2] -0.046 | [3] -0.127 | [4] -0.025 | [5] -0.191

Reference: the supplement of paper PMC10849652
